Assay [1] can be described thus: NCI Yeast Anticancer Drug Screen. Data for the rad50 strain (AID 155).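 Note: 0% = growth of vehicle-only cultures of the same strain.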 The note with it: S. cerevisiae rad50 strain growth inhibition; at 50.0 µM; hits give high values. Summed up: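 Yeast carrying a defined DNA repair defect were exposed to test compounds, and growth was compared with vehicle-treated controls to give percent inhibition.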
Assay [2] can be described thus: NCI Yeast Anticancer Drug Screen. Data for the mec2-1 strain (AID 157). Conditions: S. cerevisiae mec2-1 strain, at 50.0 µM, hits give high values. The essentials: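 Mutant yeast (mec2-1) grown with compound; growth inhibition relative to vehicle control reported.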
Assay [3] is described as follows: NCI Yeast Anticancer Drug Screen. Data for the sgs1 mgt1 strain (AID 161).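 Note: 0% = growth of cultures given vehicle only.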 The note with it: S. cerevisiae sgs1 mgt1 strain, at 50.0 µM, hits give high values. Summed up:
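This yeast growth screen uses a strain with defined DNA-repair lesions; compound-treated growth is compared with vehicle-treated growth.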

Assay [4] in a line: NCI Yeast Anticancer Drug Screen. Data for the cln2 rad14 strain (AID 165).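 Note: 0% = growth equal to vehicle treated cultures.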 Conditions: S. cerevisiae cln2 rad14 strain, at 50.0 µM, hits give high values. Summed up:
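Readout is yeast growth inhibition versus vehicle-treated controls, using a strain with cln2 and rad14 alterations exposed to compound.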

Assay [5] in a line: NCI Yeast Anticancer Drug Screen. Data for the bub3 strain (AID 167). Conditions: S. cerevisiae bub3 mutant strain, at 50.0 µM, hits give high values. Summed up: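 Compounds were applied to a genetically altered yeast strain carrying a cell-cycle control defect. Growth inhibition was scored against vehicle-treated controls.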
Assay [6] is described as follows: NCI Yeast Anticancer Drug Screen. Data for the mlh1 rad18 strain (AID 175). The note with it: S. cerevisiae mlh1 rad18 strain growth inhibition; at 50.0 µM; hits give high values. The essentials: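 Genetically defined yeast (DNA repair-deficient) exposed to compounds; growth inhibition determined relative to vehicle.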

About 79,000 compounds went through this panel and 15% of them were active in at least one assay; those are over-represented in the sample as a whole. Unmarked numbers belong to inactive results. The source made the active and inactive calls. Cut-off read from the data, not from the text of the source: active = growth inhibition above about 70%; inactive = the rest.

As to `CC(=O)OCC1OC(n2c(-c3ccc(C)cc3)cc(-c3ccccc3)c(C#N)c2=S)C(OC(C)=O)C(OC(C)=O)C1OC(C)=O` (stereo unspecified), the growth inhibition in assay [1] was 17.9%; in assay [2], 9.35%; in assay [3] it was 6.15%; in assay [4] it was -8.55%; in assay [5] it was 27.9%; in assay [6], 27.8%.
For the molecule `CCOC(=O)Sc1nccn1C`, the growth inhibition in assay [1] is 8.05%; in assay [2], -19.2%; in assay [3], 3.25%; in assay [4], -4.7%; in assay [5], -13.2%; in assay [6] it was -0.45%.
As to `CC(=O)OC1CC(c2ccccc2)N(C)C(c2ccccc2)C1` (stereo unspecified), the growth inhibition is 6.85% in assay [1]; -8% in assay [2]; 2.55% in assay [3]; -7.9% in assay [4]; -3.15% in assay [5]; 10.6% in assay [6].
Turning to `CN(C(=O)c1ccc(Cl)c(Cl)c1)C(c1ccco1)P(=O)(c1ccccc1)c1ccccc1` (stereo unspecified), the growth inhibition in assay [1] was 54%; in assay [2], 46.2%; in assay [3], 78.4% (active); in assay [4], 17.2%; in assay [5] it was 50.4%; in assay [6], 45.9%.
For the molecule `Cc1ccc2nc(N=C(N)N)[nH]c2c1`, the growth inhibition is -16.5% in assay [1]; -33.1% in assay [2]; 2.75% in assay [3]; 1.1% in assay [4]; -14.3% in assay [5]; -12.6% in assay [6].
For the molecule `N=c1ncn(Cc2ccccc2)c2nc[nH]c12`, the growth inhibition in assay [1] was -2.4%; in assay [2] it was 2%; in assay [3], 1.3%; in assay [4], -3.6%; in assay [5], 10%; in assay [6], -4%.
Regarding `C#CC(C)(O)CCCCCC` (stereo unspecified), the growth inhibition in assay [1] is 3.7%; in assay [2] it was 16.4%; in assay [3], 12%; in assay [4], -4.05%; in assay [5], 35%; in assay [6], -7.1%.
With `CCCCNC(=S)/N=C/c1c(O)cc(C)oc1=O`, the growth inhibition in assay [1] was -16.6%; in assay [2] it was -25.9%; in assay [3], -24.1%; in assay [4], 2.25%; in assay [5], -14.6%; in assay [6], 2.75%.
In the case of `CC(=O)Oc1ccc2ccccc2c1CN(C(C)=O)c1ccc(C)cc1`, the growth inhibition in assay [1] is -7.45%; in assay [2], -22.7%; in assay [3], -10.1%; in assay [4] it was -19.4%; in assay [5], 1.7%; in assay [6] it was -28.4%.
For `CC1(C)OC2COC(CNCC3OCC4OC(C)(C)OC34)C2O1` (stereo unspecified), the growth inhibition in assay [1] is 3%; in assay [2], -14.4%; in assay [3], -6.75%; in assay [4], -22.3%; in assay [5], -14.8%; in assay [6] it was 4.55%.
As to `CC(=O)OC1CCC2C(C)(CCC3C2(C)CCC2(C)C4CC(C)(C)CCC4(C)CCC32C)C1C` (stereo unspecified), the growth inhibition in assay [1] is -15.1%; in assay [2], -6.25%; in assay [3], -11.8%; in assay [4], -38.1%; in assay [5], -0.05%; in assay [6], -11.8%.
For `C=Cc1c2ccccc2cc2c1ccc1ccccc12`, the growth inhibition in assay [1] is 89.3% (active); in assay [2] it was 95.2% (active); in assay [3] it was 93.5% (active); in assay [4], 87.2% (active); in assay [5] it was 93.3% (active); in assay [6], 95.2% (active).
Regarding `CCCN(CCC)S(=O)(=O)c1ccc(NC(=O)OC(CC)c2ccco2)cc1` (stereo unspecified), the growth inhibition was 27.8% in assay [1]; -3.8% in assay [2]; 8% in assay [3]; 7.85% in assay [4]; -5.5% in assay [5]; 8.8% in assay [6].
In the case of `CC1(C)OCC(C2OC(C)(C)OC2C(CO)Nc2ccc([N+](=O)[O-])cc2[N+](=O)[O-])O1` (stereo unspecified), the growth inhibition in assay [1] is 53%; in assay [2], 21.4%; in assay [3] it was 59.1%; in assay [4] it was 41.4%; in assay [5], 11.2%; in assay [6], 49.1%.
For `COC(=O)C1=C(C)C=C(N2CCOCC2)C(C(=O)OC)C1c1ccccc1` (stereo unspecified), the growth inhibition was -0.85% in assay [1]; -16.2% in assay [2]; -11.4% in assay [3]; -3.1% in assay [4]; -1.55% in assay [5]; 9% in assay [6].
Take `CCOC(=O)c1cn(C)c2c1C(=O)C(C(=O)OCC)CCN2C(=O)OCC` (stereo unspecified): the growth inhibition in assay [1] is -1.5%; in assay [2], 9.15%; in assay [3], -11.8%; in assay [4] it was 8.95%; in assay [5], 1%; in assay [6], -19.6%.
Turning to `O=C(C[n+]1cc(Br)cc(Br)c1)c1ccc(Br)cc1`, the growth inhibition is -16.9% in assay [1]; -0.15% in assay [2]; -0.05% in assay [3]; -0.9% in assay [4]; -4.95% in assay [5]; 37.9% in assay [6].
Take `COc1cc(O)c2c(c1)C(=O)c1cc3c(c(O)c1C2=O)CC(OC)C(C)(O)C3O` (stereo unspecified): the growth inhibition in assay [1] is 90.5% (active); in assay [2], 91.3% (active); in assay [3] it was 91.8% (active); in assay [4] it was 88.5% (active); in assay [5] it was 91.8% (active); in assay [6] it was 91.2% (active).
On to `O=C1NC2OCC(O)C(O1)C2O` (stereo unspecified), for which the growth inhibition is 3.85% in assay [1]; 1% in assay [2]; -13.3% in assay [3]; 7.75% in assay [4]; -2.25% in assay [5]; 16.3% in assay [6].
`COc1ccc(NC(N)=O)cc1`: the growth inhibition in assay [1] was 12.2%; in assay [2], -16.4%; in assay [3], 0.05%; in assay [4], -1.25%; in assay [5] it was -6.35%; in assay [6] it was 10.4%.
Consider `Cc1nc2ccccc2nc1C`, for which the growth inhibition in assay [1] is -15.2%; in assay [2], -1.8%; in assay [3], -8.85%; in assay [4], 1.2%; in assay [5], -2.35%; in assay [6], 4.85%.

(Values after PubChem BioAssay (NCI).)
